Assay outcomes: PubChem BioAssay, National Center for Advancing Translational Sciences (NCATS)
Shown are actives, neighbours in structure and some others; about 9.5% of the full set was active somewhere.
Pf growth 96h – inhibits malaria parasite growth, 96 h | P. falciparum luciferase reporter growth, 96 h | Potency, µM (doses to about 28.7 µM), for the others: top-dose activity change, negative = inhibition, actives largely listed as inhibitors | actives 6.9% (n = 320,000) | AID 504834; also: % is scaled to controls: 0 for no effect and ±100 for the full control effect
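Infected RBCs, 2% Hct / 0.05% parasitemia final; luciferase-reporter P. falciparum; cpd 96 h, 37 C, 5% CO2; luciferase detection reagent; luminescence.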
Pf growth 48h – P. falciparum growth inhibition at 48 hours (one generation); P. falciparum luciferase growth in erythrocytes, 48 h; Potency, µM (highest dose often 28.7 µM), for inactives: top-dose activity change, negative = inhibition, usual class: inhibitors; actives 5.9% (n = 310,000); AID 504832; also: % is scaled to controls: 0 for no effect and ±100 for the full control effect
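Firefly luciferase activity from engineered P. falciparum reports growth; inhibitors lower the luminescent signal. Cultures contained 2% hematocrit erythrocytes at 0.1% final parasitemia.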
SARS PLpro yeast – blocks SARS-CoV papain-like protease in a yeast assay; S. cerevisiae expressing SARS-CoV PLpro, growth rescue; Potency, µM (titrated, usually from 32.9 µM), for inactives: at the top dose activity, positive = growth rescue, hits mostly activators; AID 485353; actives 0.19% (n = 330,000); calls by dose curve; also: 0% is about no effect; nearly all actives have a fitted effect of over 55% in size
RE007 growth inh – less growth of the S. pombe RE007 Vpr strain. Potency, µM (top dose mostly 92.2 µM), inactives show top-dose activity change, negative = less growth, usual class: inhibitors. actives 0.21% (n = 360,000). S. pombe RE007 Vpr strain, BacTiter-Glo ATP luminescence, 24 h; active = well fitted falling curve with a large enough effect; inconclusive = small, poorly fitted or top-dose-only effect; inactive = no such curve, though single readings can be large or run the other way; also: % is scaled to controls: 0 for no effect and ±100 for the full control effect; nearly all actives have a fitted effect of over 50% in size
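Fission yeast strain RE007, carrying one chromosomally integrated HIV-1 vpr copy, was seeded at OD 0.01 in PMG+AL medium with 23 nL pinned compound. After 24 h at 30 °C and 99% humidity, viability was read by BacTiter-Glo luminescence.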
NS1 function inh – inhibitors of influenza NS1 protein function; AID 2326; Potency, µM (titrated, usually from 46.1 µM), inactives show at the highest dose activity, positive = more growth; actives 0.4% (n = 270,000); calls by dose curve; also: actives are rising curves; nearly all actives have a fitted effect of over 50% in size
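S. cerevisiae expressing influenza A NS1, grown in glucose, washed, then diluted 1:100 into pH 6.0 -URA galactose medium with 23 nl compound. Growth recovery read as OD600; NS1-free strain serves as control.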
* marks the source's active call; other numbers are inactive results; ? = inconclusive; nt = not tested or not shown; [ ] = another dose, or the depositor's remark. Unless noted, calls follow the shape of the dose curve; as a rule, active = well fitted inhibition curve with a large enough effect; inconclusive = small, poorly fitted or top-dose-only effect, or another doubt; inactive = no such curve, though single readings can be large or run the other way. Potency is read from the fitted curve at half-maximal effect.

SMILES | Pf growth 96h | Pf growth 48h | SARS PLpro yeast | RE007 growth inh | NS1 function inh
COc1ccc(OC)c(NC(=O)CS(=O)(=O)c2cn(CC(=O)N3CCOCC3)c3ccccc23)c1 | ? | ? | 1% | 1% | -2%
Cc1[nH]c(=O)c(C#N)c(C)c1CCC(=O)NCc1ccc(Cl)cc1 | 28% | -2% | -2% | 14% | 4%
CCC(CC)NCC(O)COc1ccc(Br)cc1 (configuration not stated) | 7.4µM* | 3.7µM* | -1% | -2% | 1%
Cc1nc(CCNC(=O)C2CCC(=O)N(CCc3cccc(F)c3)C2)sc1C (configuration not stated) | 15µM* | 9% | 0% | -8% | -9%
CCOC(=O)c1sc2ncn(/N=C/c3ccccn3)c(=O)c2c1C | 6.6µM* | 10% | 20% | nt | 11%
COc1ccccc1NC(=O)C1=C(C)Nc2nc(CCCO)nn2C1c1cccnc1 (configuration not stated) | 5.2µM* | 20% | -3% | 1% | 0%
c1cc2c3c(cccc3c1)NC1(CCC3(CC1)Nc1cccc4cccc(c14)N3)N2 | 6.6µM* | 9.3µM* | -5% | -20% | 8%
CN(C)CCCNc1ncnc2nc[nH]c12 | nt | nt | nt | nt | 3%
CCOc1ccc(NC(=O)C2CCCN2S(=O)(=O)c2ccc(OCC)cc2)cc1 (configuration not stated) | 17% | -6% | -3% | -16% | -10%
COc1ccc(NS(=O)(=O)c2ccc(NC(=O)c3cnn4c(C(F)F)cc(-c5ccc(C)cc5)nc34)cc2)cc1 | 0.83µM* | ? | -2% | nt | 9%
CCCCCCn1c(SCCCC)nc2c1c(=O)[nH]c(=O)n2C | 3.3µM* | ? | -2% | 5% | 5%
CCc1ccc(NC(=O)CNC(=O)[C@@H]2Cc3ccccc3CN2C(=O)OC(C)(C)C)cc1 | ? | ? | -4% | -3% | -5%
CC1(C)Cn2c(nnc2-c2cccc(O)c2)S1 | 12µM* | 44% | -1% | 7% | 4%
COc1ccccc1C(=O)NNC(=O)c1cccc(O)c1 | 6.6µM* | 163% | -2% | -1% | ?
O=C(CS(=O)(=O)c1ccccc1)N1CCc2ccccc21 | 0.83µM* | 54% | -2% | -8% | 3%
N[C@@H](CCCCO)C(=O)O | nt | nt | nt | nt | 0%
COc1ccc(C2/C(=C(/O)c3ccc4c(c3)CC(C)O4)C(=O)C(=O)N2CCN2CCOCC2)cc1OC (configuration not stated) | 21% | 7% | -3% | 10% | -8%
CSc1sc(-c2ccnc(SCC(=O)C(C)(C)C)n2)c2c1C(=O)CC(C)(C)C2 | 4.7µM* | ? | -2% | 14% | 6%
Cc1cc(C)c2c(N)c(C(=O)c3ccccc3)oc2n1 | 2.3µM* | 16% | nt | 13% | -4%
O=C(CNc1cccc(S(=O)(=O)N2CCCCC2)c1)Nc1cccc(F)c1 | 2.3µM* | 2.9µM* | 2% | 5% | nt
c1ccc(CCN2CCCCCC2)nc1 | nt | nt | nt | nt | 0%
Cn1c(SCC(=O)Nc2ccc(Br)cc2)nc(O)cc1=O | 12% | -3% | 3% | 1% | ?
Cc1ccc(S(=O)(=O)N2CCN(C(=O)CSc3ccc(Cl)cc3)CC2)cc1 | ? | ? | ? | -2% | -3%
CCSc1nc(N)c2c3c(sc2n1)CN(C)CC3 | ? | ? | 2% | nt | 8%
Cc1ccc(C)c(NC(=O)CN(C)C(=O)c2ccccc2Cc2ccccc2)c1 | ? | ? | 4% | -15% | nt
SMILES | Pf growth 96h | Pf growth 48h | SARS PLpro yeast | RE007 growth inh | NS1 function inh
CCOC(=O)N1CCN(C2=C(NS(=O)(=O)c3ccc(NC(C)=O)cc3)C(=O)c3ccccc3C2=O)CC1 | 9.3µM* | ? | 2% | -21% | 6%
Cc1ccccc1CN1CCN(C2CCC2)CC1CCO (configuration not stated) | 15µM* | 1% | 0% | -5% | -1%
Cc1ccc2c(c1)C(c1ccccc1)N(C(=O)c1cccc([N+](=O)[O-])c1)CC(=O)N2 (configuration not stated) | -7% | ? | 0% | 6% | 1%
COC(=O)CN1C(=O)N/C(=C/c2ccc(C)o2)C1=O | 10µM* | -1% | 1% | -6% | nt
COC(=O)N/N=C/c1ccc(-c2cccc(Cl)c2)o1 | -23% | 22% | -65% | -14% | -44%
C[N@+]1(CCC(=O)c2ccccc2)CC[C@H]2CC[C@H](C2)C1 | nt | nt | nt | nt | 0%
CCOC(=O)c1ccc(-n2ccnc2)c(NC(=O)c2ccc(C(C)(C)C)cc2)c1 | 15µM* | 13µM* | 2% | -24% | -2%
CCOc1nc2cccc(C(=O)O)c2n1Cc1ccc(-c2ccccc2-c2nn[nH]n2)cc1 | 2.1µM* | ? | nt | nt | nt
Cc1cc(C(=O)NNS(=O)(=O)c2ccc(C(C)(C)C)cc2)nn1C(C)(C)C | -92% | 10µM* | 1% | 0% | 4%
CN(C)S(=O)(=O)c1cccc(NC(=O)c2ccccc2OCc2ccc(F)cc2)c1 | ? | 12µM* | 1% | -21% | -9%
COCCCNC(=O)CN1C(=O)CSc2ncccc21 | 2.6µM* | 7% | 3% | -3% | 16%
O=C(Nc1ccc(F)cc1)c1cc(S(=O)(=O)Nc2ccc(F)cc2)cs1 | 12µM* | 13% | -3% | 5% | 27%
Cc1ccc2cc(CCNC(=O)c3ccc(S(=O)(=O)N4CCCCC4)cc3)c(=O)[nH]c2c1 | ? | ? | 0% | 23% | 1%
COC(=O)[C@@]12C[C@@H](CC(=O)N3CCOCC3)C(=O)N(Cc3ccc4c(c3)OCO4)C1=CCC(C)(C)C2 | nt | nt | nt | 4% | nt
COCCCN1CC(=O)N2C(c3cccc(C)c3)c3[nH]c4ccccc4c3C[C@H]2C1=O (some centres not stated) | ? | 9.3µM* | 1% | -12% | -5%
Cn1c(Cn2c(=O)sc3ccccc32)nnc1SCC(=O)N1CCc2ccccc21 | 5.2µM* | 5% | 7% | 5% | 3%
C=CCNCCCCOc1c(Cl)cc(C)cc1Br | -60% | 9.3µM* | -5% | 1%[3.69 µM] | -8%
CC(=O)c1ccc(N=Cc2c(O)n(-c3cc(Cl)ccc3N3CCOCC3)c(=O)c3ccccc23)cc1 | nt | 0.66µM* | -1% | 13% | ?
COc1ccccc1CNC(=O)C1CCC(CNc2c(N3CCC(C)CC3)c(=O)c2=O)CC1 (configuration not stated) | 0% | 0% | -2% | -4% | -4%
CC1CCCC2(C1)NC(=S)c1c(sc3c1CCCC3)N2 (configuration not stated) | 5.2µM* | nt | -1% | ? | 1%
COc1cc(C(=O)NCC2CCCCC2)cc(OC)c1OC | ? | ? | 2% | 22% | -1%
CC(=O)N1CCc2cc(S(=O)(=O)CCC(=O)NCCc3ccccc3)ccc21 | 8% | 7% | 3% | -19% | 3%
